These results are taken from the supplement of paper PMC6522484.

± gives the standard deviation of the averaged measurements.

Assay [1] concerns DLD1. Put plainly: cell viability (CellTiter-Glo) relative to plate median (fraction of plate median); higher = more viable cells. The following applies: 5 µM; treatment time 24 h; reporter: 7TFP. In short, it runs like this:
(§1)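 Colorectal cancer lines with stably integrated lentiviral TCF/Wnt firefly luciferase reporters received library compounds at a final 5 µM, 24 h after seeding into 384-well plates, for a 24 h exposure. Reported figures are plate-median-normalised firefly luciferase or CellTiterGlo luminescence per well. They average two independent replicates.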
Background: ATP-based viability assays read luminescence as a measure of living cells.

The test system of a further assay is HCT116. The description is as above. The note with it: 5 µM; treatment time 24 h; reporter: TCF4/Wnt. In short, it runs like this: as §1
For assay [2], the system named is SW480. Described as above. The following applies: 5 µM; treatment time 24 h; reporter: 7TFP. A digest of the protocol:
as §1

Assay [3] has as its system DLD1. Put plainly: TCF/Wnt firefly luciferase reporter signal relative to plate median (fraction of plate median); higher = higher Wnt reporter signal. The following applies: 5 µM; treatment time 24 h; reporter: 7TFP. In short, it runs like this:
as §1
Background: A reporter such as luciferase makes a cellular process visible.

Assay [4] relates to SW480. The description is as above. The following applies: 5 µM; treatment time 24 h; reporter: 7TFP. A digest of the protocol:
as §1

In the case of `CCCCCCc1ccc(O)cc1O.Nc1c2ccccc2nc2ccccc12`, the cell viability came to 1.03 ± 0.056 in the assay on DLD1 [1], 0.829 ± 0.0071 in the assay with HCT116 and 1.1 ± 0.057 in the assay on SW480 [2]. The “TCF/Wnt firefly luciferase reporter signal” value with DLD1 [3] is 1.98 ± 0.34; in the assay on SW480 [4], 0.848 ± 0.045.

For `CN(C)CCC(c1ccc(Br)cc1)c1ccccn1` (stereo not given), the cell viability in the assay on DLD1 [1] is 0.931 ± 0.15; in the assay on HCT116, 1.055 ± 0.0071; in the assay with SW480 [2], 0.922 ± 0.061. Besides, the entries for the “TCF/Wnt firefly luciferase reporter signal” value in the assay with DLD1 [3] and with SW480 [4] were 1.11 ± 0.11 and 1.055 ± 0.0071, respectively.

In the case of `COC(=O)CCCOc1ccc(Cl)cc1Cl`, the values for the cell viability in the assay with DLD1 [1], in the assay on HCT116 and in the assay on SW480 [2] were 0.984 ± 0.093, 1.02 ± 0.11 and 0.965 ± 0.05, respectively. The “TCF/Wnt firefly luciferase reporter signal” value amounted to 1.1 ± 0.099 in the assay on DLD1 [3] and 0.9 ± 0.23 in the assay on SW480 [4].

For `O=C(O[C@@H]1Cc2c(O)cc(O)cc2O[C@@H]1c1cc(O)c(O)c(O)c1-c1c([C@H]2Oc3cc(O)cc(O)c3C[C@H]2OC(=O)c2cc(O)c(O)c(O)c2)cc(O)c(O)c1O)c1cc(O)c(O)c(O)c1`, the cell viability in the assay on DLD1 [1] was 1.08 ± 0.05; with HCT116, 1.15 ± 0.12; in the assay on SW480 [2] it was 1.035 ± 0.0071. The “TCF/Wnt firefly luciferase reporter signal” value worked out at 1.03 ± 0.11 in the assay on DLD1 [3] and 1.01 ± 0.047 with SW480 [4].

As for `O=c1ccc2ccc(O)cc2o1`, the figures for the cell viability in the assay on DLD1 [1], in the assay on HCT116 and in the assay on SW480 [2] were 0.995 ± 0.036, 0.972 ± 0.014 and 1.03 ± 0.028, respectively. For the same molecule, the results for the “TCF/Wnt firefly luciferase reporter signal” value with DLD1 [3] and with SW480 [4] were 0.936 ± 0.13 and 0.935 ± 0.042, respectively.

For the molecule `NCC[C@H](O)C(=O)N[C@@H]1C[C@H](N)[C@@H](O[C@H]2O[C@H](CN)[C@@H](O)[C@H](O)[C@H]2O)[C@H](O)[C@H]1O[C@H]1O[C@H](CO)[C@@H](O)[C@H](N)[C@H]1O`, the cell viability with DLD1 [1] was determined as 1.01 ± 0.014; in the assay on HCT116 it was 1 ± 0.037; with SW480 [2], 0.995 ± 0.036. Also, the “TCF/Wnt firefly luciferase reporter signal” value turned out to be 0.821 ± 0.11 in the assay with DLD1 [3] and 0.905 ± 0.12 in the assay on SW480 [4].

With `CN(C(=O)CN(CCO)CC(=O)N(C)C(C)(C)Cc1ccccc1)C(C)(C)Cc1ccccc1`, the cell viability is 1.01 ± 0.022 with DLD1 [1], 1.04 ± 0.11 in the assay on HCT116 and 1.11 with SW480 [2]. Besides, the “TCF/Wnt firefly luciferase reporter signal” value was determined as 1.15 ± 0.05 in the assay on DLD1 [3] and 1.025 ± 0.0071 with SW480 [4].

`COc1ccc(C(=O)/C=C/c2ccccc2)cc1`: the cell viability in the assay with DLD1 [1] amounted to 0.964 ± 0.0028; in the assay on HCT116, 0.977 ± 0.0085; in the assay with SW480 [2] it was 0.972 ± 0.069. In addition, the “TCF/Wnt firefly luciferase reporter signal” value turned out to be 0.936 ± 0.04 with DLD1 [3] and 0.944 ± 0.15 in the assay with SW480 [4].

As to `CC1(C)CC2C1CCC1(C)OC1CCC2(C)O` (stereo not given), the cell viability was found to be 0.995 ± 0.036 in the assay with DLD1 [1], 1 ± 0.067 with HCT116 and 0.975 ± 0.0071 in the assay on SW480 [2]. In addition, the “TCF/Wnt firefly luciferase reporter signal” value is 1.07 ± 0.078 in the assay with DLD1 [3] and 1 ± 0.065 in the assay on SW480 [4].

As to `CCCCC(=O)Oc1ccccc1C(=O)O`, the results for the cell viability in the assay with DLD1 [1], with HCT116 and with SW480 [2] were 0.984 ± 0.013, 0.98 ± 0.042 and 0.988 ± 0.018, respectively. Moreover, the “TCF/Wnt firefly luciferase reporter signal” value in the assay with DLD1 [3] stood at 1 ± 0.052; with SW480 [4] it was 1 ± 0.2.

Take `CC(=O)O[C@H]1C(=O)[C@@]2(C)[C@H]([C@H](OC(=O)c3ccccc3)[C@]3(O)C[C@H](OC(=O)[C@H](O)[C@@H](NC(=O)c4ccccc4)c4ccccc4)C(C)=C1C3(C)C)[C@]1(OC(C)=O)CO[C@@H]1C[C@@H]2O`: the cell viability amounted to 0.901 ± 0.03 with DLD1 [1], 0.498 ± 0.016 in the assay with HCT116 and 1.11 ± 0.092 in the assay with SW480 [2]. Also, the “TCF/Wnt firefly luciferase reporter signal” value in the assay with DLD1 [3] is 0.792 ± 0.27; with SW480 [4], 0.755 ± 0.23.

With `C=C1C(=O)O[C@H]2[C@H]1CC/C(C)=C/CC[C@@]1(C)O[C@@H]21`, the results for the cell viability in the assay with DLD1 [1], in the assay with HCT116 and in the assay with SW480 [2] were 0.84 ± 0.12, 0.998 ± 0.017 and 0.886 ± 0.044, respectively. In addition, the “TCF/Wnt firefly luciferase reporter signal” value with DLD1 [3] was found to be 0.825 ± 0.096; with SW480 [4], 0.836 ± 0.049.

For `CC(C)(C)NC[C@H](O)COc1cccc2c1CCCC2=O`, the values for the cell viability in the assay on DLD1 [1], with HCT116 and in the assay on SW480 [2] were 0.99 ± 0.043, 1.03 ± 0.075 and 0.9555 ± 0.0035, respectively. In addition, the entries for the “TCF/Wnt firefly luciferase reporter signal” value with DLD1 [3] and in the assay on SW480 [4] were 0.886 ± 0.0085 and 0.981 ± 0.084, respectively.

As to `CCN(Cc1ccncc1)C(=O)C(CO)c1ccccc1` (stereo not given), the cell viability was determined as 0.9915 ± 0.0035 with DLD1 [1], 0.976 ± 0.048 with HCT116 and 1.04 ± 0.021 in the assay on SW480 [2]. The “TCF/Wnt firefly luciferase reporter signal” value with DLD1 [3] was 1.04 ± 0.057; in the assay on SW480 [4], 1.08 ± 0.078.
